The text below walks through data of PubChem BioAssay (NCATS).

Experiment [1] can be described thus: qHTS of pediatric cancer cell lines to identify multiple opportunities for drug repurposing: Primary screen for SK-N-SH cells (AID 1347098). Also: nearly all actives have a fitted effect of over 65% in size. Also: potency is read from the fitted curve at half-maximal effect. In short, it runs like this:
(§1)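 Cells (500-1,000/well) rested 5 h, then received compounds for 48 h; metabolically active cells were measured by CellTiter-Glo luminescence. Final concentrations spanned up to 46 µM (MIPE, 11-point) or 0.59 nM-46 µM (NPC, 8-point) in primary screens, 11-point in follow-ups.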

Experiment [2] is described as follows: qHTS of pediatric cancer cell lines to identify multiple opportunities for drug repurposing: Primary screen for NB1643 cells (AID 1347099). Also: nearly all actives have a fitted effect of over 50% in size. Also: potency is read from the fitted curve at half-maximal effect. The essentials: (§2)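 CRCs from 8- or 11-point titrations (lowest final 0.59 nM NPC, 0.78 nM MIPE). Cell viability: CellTiter-Glo after 48 h incubation, 15 min room-temperature development, luminescence imaging.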
A general note: qHTS replaces the single test concentration by a dilution series.

Experiment [3] can be described thus: qHTS of pediatric cancer cell lines to identify multiple opportunities for drug repurposing: Primary screen for LAN-5 cells (AID 1347100). Also: potency is read from the fitted curve at half-maximal effect. In short, it runs like this:
(§3)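 Cells (500-1,000/well) in growth media were settled 5 h at 37 degrees C, then given compounds for 48 h. Viability was read as CellTiter-Glo luminescence. Primary runs used MIPE at 11 points (0.78 nM-46 µM) and NPC at 8 points (0.59 nM-46 µM); follow-ups used 11 points.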

Experiment [4] can be described thus: qHTS of pediatric cancer cell lines to identify multiple opportunities for drug repurposing: Primary screen for Rh18 cells (AID 1347102). Also: nearly all actives have a fitted effect of over 65% in size. Also: potency is read from the fitted curve at half-maximal effect. In short, it runs like this: as §3
The nature of experiment [5]: qHTS of pediatric cancer cell lines to identify multiple opportunities for drug repurposing: Primary screen for OHS-50 cells (AID 1347103). Also: nearly all actives have a fitted effect of over 40% in size. Also: potency is read from the fitted curve at half-maximal effect. The essentials:
as §1

A short description of experiment [6]: qHTS of pediatric cancer cell lines to identify multiple opportunities for drug repurposing: Primary screen for MG 63 (6-TG R) cells (AID 1347105). Also: nearly all actives have a fitted effect of over 50% in size. Also: potency is read from the fitted curve at half-maximal effect. The essentials:
as §2

Experiment [7] can be described thus: qHTS of pediatric cancer cell lines to identify multiple opportunities for drug repurposing: Primary screen for BT-12 cells (AID 1347101). Also: nearly all actives have a fitted effect of over 25% in size. Also: potency is read from the fitted curve at half-maximal effect. In short, it runs like this:
as §1

A short description of experiment [8]: qHTS of pediatric cancer cell lines to identify multiple opportunities for drug repurposing: Primary screen for RD cells (AID 1347104). Also: nearly all actives have a fitted effect of over 55% in size. Also: potency is read from the fitted curve at half-maximal effect. The essentials:
as §2

Experiment [9] in a line: qHTS of pediatric cancer cell lines to identify multiple opportunities for drug repurposing: Primary screen for control Hh wild type fibroblast cells (AID 1347106).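 Also: series mostly up to about 46 µM; a drop in luminescence marks cytotoxicity and a rise apparent proliferation; nearly all actives have a fitted effect of over 55% in size.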 The essentials:
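Viability after 48 h compound treatment at 37C, 500-1,000 cells/well, read as ATP luminescence with CellTiter-Glo. Primary screens used 11-point (MIPE, 0.78 nM-46 µM) or 8-point (NPC, 0.59 nM-46 µM) final concentrations; follow-up screens used 11-point dilutions.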

Inconclusive results are not listed. A number with no mark means an inactive call. Calls of active or inactive are those of the source. Calls follow the shape of the dose curve; as a rule, active = well fitted curve in the direction sought with a large enough effect; inconclusive = small, poorly fitted or top-dose-only effect, or another doubt; inactive = no such curve, though single readings can be large; an effect the other way counts as inactive or inconclusive.

For `CC1CNc2c(cccc2S(=O)(=O)N[C@@H](CCCN=C(N)N)C(=O)N2CC[C@@H](C)C[C@@H]2C(=O)O)C1` (some centres not stated), the results for the Potency in experiment [1], in experiment [2] and in experiment [3] were 8.57 µM (active), 5.26 µM (active) and 9.35 µM (active), respectively. In addition, the Potency entry in [4], in experiment [5] and in [6] was “inactive” in each case.
In the case of `C[C@@H](NC(=O)c1ncnc(N)c1Cl)c1ncc(C(=O)Nc2cc(C(F)(F)F)c(Cl)cn2)s1`, the Potency in [1] is 19.2 µM (active); in [2], 14.8 µM (active). For the same molecule, the Potency result in experiment [4] and in experiment [6] was “inactive” each time.
On to `O[C@@H](COc1cccc2ncccc12)CN1CCN(C2c3ccccc3[C@@H]3[C@H](c4ccccc42)C3(F)F)CC1` (some centres not stated), for which the Potency in [1] was 15.2 µM (active); in experiment [2], 3.32 µM (active); in experiment [3] it was 4.73 µM (active); in experiment [7], 24.3 µM (active); in experiment [5], 15.5 µM (active); in experiment [8], 18.7 µM (active). For the same molecule, the Potency in [6] was 29.6 µM (active). For the same molecule, in experiment [9], the Potency entry was “inactive”.
Regarding `CNC(=O)[C@H](CC1=CN=C2C=CCC=C12)NC(=O)[C@@H](CC(=O)NO)CC(C)C`, the Potency is 1.21 µM (active) in [1]; 0.0662 µM (active) in experiment [2]; 0.344 µM (active) in [7]; 1.37 µM (active) in [5]; 1.18 µM (active) in experiment [8]; 9.35 µM (active) in experiment [6]. Further, the Potency entry in experiment [4] and in experiment [9] was “inactive” each time.
Consider `CCc1cccc(CC)c1NC(=O)N1Cc2[nH]nc(NC(=O)c3ccc(N4CCN(C)CC4)cc3)c2C1`, for which the Potency in experiment [1] was 6.07 µM (active); in [3] it was 0.296 µM (active); in experiment [4] it was 8.33 µM (active); in experiment [6], 14.8 µM (active). Also, the Potency entry in experiment [2] and in [7] was “inactive” throughout.
Turning to `CC[C@@H]([C@H](C)O)n1ncn(-c2ccc(N3CCN(c4ccc(OCC5CO[C@@](Cn6cncn6)(c6ccc(F)cc6F)C5)cc4)CC3)cc2)c1=O` (some centres not stated), the Potency entry in experiment [1], in experiment [6] and in [9] was “inactive” throughout. The Potency is 23.5 µM (active) in experiment [2]; 18.7 µM (active) in experiment [3]; 21.7 µM (active) in experiment [7]; 21.7 µM (active) in [5]; 20.9 µM (active) in experiment [8].
For the molecule `O=C(O)c1ccc(O)c2ncc(N3CCOCC3)cc12`, the Potency was 30.4 µM (active) in experiment [1], 23.5 µM (active) in [2] and 24.3 µM (active) in [5]. For the same molecule, in experiment [4], the Potency result was “inactive”.
Consider `CC(=O)OCC(=O)[C@@]12OC(C)(C)O[C@H]1C[C@H]1[C@@H]3C[C@H](F)C4=CC(=O)C=C[C@]4(C)[C@@]3(F)[C@@H](O)C[C@@]12C`, for which the Potency result in experiment [1], in [2], in experiment [3], in experiment [7], in experiment [4] and in [8] was “inactive” throughout. The Potency entry in experiment [6] and in experiment [9] was “inactive” each time.
Regarding `COc1cc2c(cc1Cc1cccc(Cl)c1F)c(=O)c(C(=O)O)cn2[C@H](CO)C(C)C`, the Potency entry in experiment [1] is “inactive”. Moreover, the figures for the Potency in experiment [2] and in [5] were 23.5 µM (active) and 27.3 µM (active), respectively.
For `CN1CCC(COc2cnc(-c3cccc(Cn4nc(-c5cccc(C#N)c5)ccc4=O)c3)nc2)CC1`, the Potency in experiment [1] was 24.1 µM (active); in experiment [8], 4.69 µM (active); in experiment [6], 0.743 µM (active). In addition, the Potency entry in [2], in experiment [7] and in [4] was “inactive” throughout.
In the case of `CN(C)CCOc1ccc(C(=C(CCCl)c2ccccc2)c2ccccc2)cc1`, the Potency result in [1], in experiment [2], in experiment [3], in experiment [7], in experiment [8] and in experiment [6] was “inactive” throughout. For the same molecule, the Potency entry in experiment [9] is “inactive”.
Consider `CC(=O)O[C@]1(C(C)=O)CC[C@H]2[C@@H]3C=C(Cl)C4=CC(=O)[C@@H]5C[C@H]5[C@]4(C)[C@@H]3CC[C@@]21C`, for which the Potency in [1] was 12.1 µM (active); in experiment [2], 14.8 µM (active); in [7], 3.43 µM (active); in experiment [5], 3.43 µM (active); in experiment [8], 18.7 µM (active). Further, in experiment [4], the Potency result was “inactive”.
For `CC(C)[C@H](O)C(=O)N[C@@H](C)C(=O)N[C@@H]1C(=O)N(C)CCc2ccccc21`, the Potency result in experiment [1], in [3], in experiment [7], in experiment [4] and in [9] was “inactive” each time. Further, the Potency in experiment [2] is 20.9 µM (active).
Take `CC[C@H](C)n1cc(C)c2c(C(=O)NCc3c(C)cc(C)[nH]c3=O)cc(-c3ccc(N4CCNCC4)nc3)cc21`: the Potency in [1] is 6.07 µM (active); in experiment [2], 1.66 µM (active); in experiment [3], 23.5 µM (active); in experiment [7] it was 30.6 µM (active); in experiment [8] it was 4.69 µM (active); in [6] it was 23.5 µM (active). In experiment [9], the Potency entry was “inactive”.
Take `CCC(=C(CC)c1ccc(O)cc1)c1ccc(O)cc1`: the Potency in [1] is 7.64 µM (active); in experiment [2], 9.35 µM (active); in experiment [3], 16.6 µM (active); in experiment [6], 18.7 µM (active). Moreover, the Potency result in experiment [4] and in [9] was “inactive” each time.
With `CCN1CCN(c2ccc(Nc3cc(N(C)C(=O)Nc4c(Cl)c(OC)cc(OC)c4Cl)ncn3)cc2)CC1`, the Potency result in experiment [1], in [2], in [7], in experiment [6] and in experiment [9] was “inactive” each time.
Regarding `C[C@H](c1ccc(F)cc1CCCC(=O)O)N(c1cc(F)ccc1F)S(=O)(=O)c1ccc(Cl)cc1`, the values for the Potency in experiment [1] and in experiment [2] were 19.2 µM (active) and 14.8 µM (active), respectively. In addition, the Potency result in [7], in experiment [4] and in experiment [9] was “inactive” each time.
Turning to `Cc1cc(NC(=O)Nc2ccc(N(C)C)cc2)c2cc(F)cc(F)c2n1`, the Potency result in experiment [1], in experiment [2], in experiment [3], in [4], in experiment [8] and in experiment [6] was “inactive” each time. The Potency result in experiment [9] was “inactive”.
Consider `COc1nccc(-c2c(-c3ccc(F)cc3)ncn2C2CCNCC2)n1`, for which the Potency result in experiment [1], in experiment [2], in experiment [3], in [4], in experiment [6] and in experiment [9] was “inactive” throughout.
`CN1CC(=O)NC1=NC(=O)Nc1cccc(Cl)c1`: the Potency in [1] was 8.57 µM (active); in experiment [2], 4.69 µM (active). Moreover, the Potency entry in experiment [4], in experiment [6] and in experiment [9] was “inactive” in each case.
Regarding `CNC1CCC(N(Cc2cccc(-c3ccncc3)c2)C(=O)c2sc3ccccc3c2Cl)CC1` (configuration not stated), the Potency in experiment [1] is 24.1 µM (active); in [2], 20.9 µM (active); in experiment [7], 30.6 µM (active); in experiment [4], 23.5 µM (active); in [8] it was 18.7 µM (active); in experiment [6] it was 29.6 µM (active).
